What is called AC50 is the concentration at which the activity in the assay is half-maximal.

Among the data in PubChem BioAssay (EPA / NIEHS) are outcome and AC50 values, retold here.

Assay [1] deals with bovine Gamma-Aminobutyric Acid Type A Receptor BDZ, alpha 5 site (GABARa5), GABRA5 (gene 523515) (UniProt Q08E50). Kind of assay: NVS_LGIC_bGABARa5: NovaScreen (NVS) Ligand-Gated Ion Channel Assay for bovine Gamma-Aminobutyric Acid Type A Receptor BDZ, alpha 5 site (GABARa5) (AID 2283323). An outline of the steps: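 Tested first in duplicate at a single 25 uM, with hits re-run in concentration series to a 50 uM maximum. Bovine hippocampal membranes; specific radioligand displacement measured by filter scintillation counting 1 hr post-dose.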
Chain of bovine Gamma-Aminobutyric Acid Type A Receptor BDZ, alpha 5 site (GABARa5), GABRA5 (gene 523515) (Q08E50 whole entry, looked up): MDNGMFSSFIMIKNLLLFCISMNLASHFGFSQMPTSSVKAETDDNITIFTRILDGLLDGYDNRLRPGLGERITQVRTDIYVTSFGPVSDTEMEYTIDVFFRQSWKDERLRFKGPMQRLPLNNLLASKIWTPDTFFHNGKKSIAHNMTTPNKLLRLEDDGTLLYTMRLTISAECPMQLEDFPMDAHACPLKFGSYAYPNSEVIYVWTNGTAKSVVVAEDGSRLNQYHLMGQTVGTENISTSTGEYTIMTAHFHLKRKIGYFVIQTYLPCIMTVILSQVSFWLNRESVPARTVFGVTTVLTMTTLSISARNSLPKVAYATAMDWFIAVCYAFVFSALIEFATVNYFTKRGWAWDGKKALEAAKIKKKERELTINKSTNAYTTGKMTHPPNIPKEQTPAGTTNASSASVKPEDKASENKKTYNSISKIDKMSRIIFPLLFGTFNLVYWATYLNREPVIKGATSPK

The target in assay [2] is human Serotonin, 5-Hydroxytryptamine Receptor 3 (5HT3), HTR3A (gene 3359) (UniProt P46098). Put plainly: NVS_LGIC_h5HT3: NovaScreen (NVS) Ligand-Gated Ion Channel Assay for human Serotonin, 5-Hydroxytryptamine Receptor 3 (5HT3) (AID 2283325). Summed up: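 Initially tested at 25 uM in duplicate, then up to 50 uM in concentration-response for actives, compounds competed with a radioligand for HEK293-derived human 5-HT3 receptor. Bound counts were measured by filtration and scintillation at 1 h; loss of signal versus DMSO.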
Chain of human Serotonin, 5-Hydroxytryptamine Receptor 3 (5HT3), HTR3A (gene 3359) (P46098 whole entry, looked up): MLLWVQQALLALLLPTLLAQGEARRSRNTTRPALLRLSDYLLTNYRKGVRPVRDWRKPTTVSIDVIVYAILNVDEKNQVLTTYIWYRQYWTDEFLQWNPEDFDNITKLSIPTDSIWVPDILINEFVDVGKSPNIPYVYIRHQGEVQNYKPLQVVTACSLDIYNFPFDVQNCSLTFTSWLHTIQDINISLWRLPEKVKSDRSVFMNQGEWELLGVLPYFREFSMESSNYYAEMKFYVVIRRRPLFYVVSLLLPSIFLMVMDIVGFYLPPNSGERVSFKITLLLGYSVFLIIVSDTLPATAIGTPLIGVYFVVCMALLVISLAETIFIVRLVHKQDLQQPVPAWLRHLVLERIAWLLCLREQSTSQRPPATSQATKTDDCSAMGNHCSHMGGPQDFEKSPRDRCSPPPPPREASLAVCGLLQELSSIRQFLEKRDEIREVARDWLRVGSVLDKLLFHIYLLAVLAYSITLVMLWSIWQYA

For assay [3], the target named is bovine Gamma-Aminobutyric Acid Type A Receptor Agonist (GABAR Agonist), GABRA1 (gene 780973) (UniProt P08219). Put plainly: NVS_LGIC_bGABAR_Agonist: NovaScreen (NVS) Ligand-Gated Ion Channel Assay for bovine Gamma-Aminobutyric Acid Type A Receptor Agonist (GABAR Agonist) (AID 2283338). An outline of the steps:
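Radioligand binding to bovine cerebellar membranes in agonist format, read by filter-based scintillation counting after 1 h. Primary screen in duplicate at 25 uM, with actives followed in concentration series. Gain of signal versus DMSO.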

Assay [4] has as its target rat Glycine Receptor, Strychnine-sensitive (GlyRStrySens), Glra1 (gene 25674) (UniProt P07727). Kind of assay: NVS_LGIC_rGlyRStrySens: NovaScreen (NVS) Ligand-Gated Ion Channel Assay for rat Glycine Receptor, Strychnine-sensitive (GlyRStrySens) (AID 2283341). Summed up: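 Radioligand displacement on rat spinal cord membranes, 1 hr, filter scintillation read-out. Single-concentration duplicate screen at 25 uM; chemicals meeting threshold (e.g., 30% inhibition) rerun in concentration-response up to 50 uM. Loss of binding fitted versus DMSO.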

Assay [5] has as its target rat Gamma-Aminobutyric Acid Type A Receptor, Non-Selective (GABAR-NonSelective), Gabra1 (gene 29705) (UniProt P62813). Put plainly: NVS_LGIC_rGABAR_NonSelective: NovaScreen (NVS) Ligand-Gated Ion Channel Assay for rat Gamma-Aminobutyric Acid Type A Receptor, Non-Selective (GABAR-NonSelective) (AID 2283326). An outline of the steps:
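Compounds were first screened in duplicate at 25 uM, with actives run as singleton concentration series (max 50 uM). Binding of a radioligand to rat whole-brain GABA-A preparation was measured by filtration and scintillation counting after 1 h, DMSO baseline.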

Assay [6] deals with rat Glutamate, NMDA Agonist Site (GluNMDA), Grin1 (gene 24408) (UniProt P35439). Put plainly: NVS_LGIC_rGluNMDA_Agonist: NovaScreen (NVS) Ligand-Gated Ion Channel Assay for rat Glutamate, NMDA Agonist Site (GluNMDA) (AID 2283327). Summed up:
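Radioligand displacement at the agonist site on rat forebrain membrane preparations, read by filter scintillation after 1 h. Chemicals were first run at 25 uM in duplicate; those passing threshold were titrated to a 50 uM maximum.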

Assay [7] deals with rat Glutamate, MK-801 Agonist Site (GluNMDA_MK801), Grin1 (gene 24408) (UniProt P35439). Put plainly: NVS_LGIC_rGluNMDA_MK801_Agonist: NovaScreen (NVS) Ligand-Gated Ion Channel Assay for rat Glutamate, MK-801 Agonist Site (GluNMDA_MK801) (AID 2283340). Summed up: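 Rat forebrain membrane preparation; MK-801-site radioligand binding read by filtration and scintillation after 1.5 h. Single-point 25 uM duplicate screen, followed by singleton concentration series to 50 uM max; DMSO baseline.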

Another assay has as its system NCBI gene 100848466. Kind of assay: NVS_NR_bPR: NovaScreen (NVS) Nuclear Receptor Binding Assay for bovine Progextron Receptor (PR) (AID 2283343).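 Further: actives lower bound radioligand signal below DMSO meaning displacement of the label.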 Summed up:
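Steps: bovine uterine membranes were dosed with chemical alongside radioligand, incubated 18 hours, then radiodetected by scintillation counting. Initial testing used 25 uM in duplicate; confirmed actives were rerun as concentration series.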

The target of assay [8] is rat Thyrotropin Releasing Hormone Receptor (TRH), Trhr (gene 25570) (UniProt Q01717). Kind of assay: NVS_GPCR_rTRH: NovaScreen (NVS) G Protein-Coupled Receptor Assay for rat Thyrotropin Releasing Hormone Receptor (TRH) (AID 2283329).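 Further: hit means lower bound tracer signal versus DMSO baseline.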 Summed up: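 Rat forebrain membranes; radioligand displacement at TRH receptor by filter-based scintillation counting, read 4 h after dosing. Duplicate single-point screen at 25 uM, actives rerun in concentration series; loss of signal relative to DMSO.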
Chain of rat Thyrotropin Releasing Hormone Receptor (TRH), Trhr (gene 25570) (Q01717 whole entry, looked up): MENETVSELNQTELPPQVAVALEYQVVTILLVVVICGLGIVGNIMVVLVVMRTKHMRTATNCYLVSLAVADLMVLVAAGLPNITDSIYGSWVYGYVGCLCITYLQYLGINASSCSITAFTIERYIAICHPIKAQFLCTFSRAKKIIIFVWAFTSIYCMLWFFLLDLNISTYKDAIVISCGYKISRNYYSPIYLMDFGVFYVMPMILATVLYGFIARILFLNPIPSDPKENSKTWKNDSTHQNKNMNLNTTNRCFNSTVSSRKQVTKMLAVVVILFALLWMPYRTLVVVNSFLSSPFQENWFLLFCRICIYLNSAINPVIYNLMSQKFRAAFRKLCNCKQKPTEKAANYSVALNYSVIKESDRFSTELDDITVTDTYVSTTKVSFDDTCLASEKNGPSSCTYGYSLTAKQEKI

The target in assay [9] is Voltage-gated inwardly rectifying potassium channel KCNH2 (Homo sapiens) (UniProt Q12809). Kind of assay: NVS_IC_hKhERGCh: NovaScreen (NVS) Ion Channel Assay for human Potassium Channel ERG (KhERGCh) (AID 2283333). An outline of the steps: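 Membranes from CHO cells expressing human ERG; displacement of radioligand measured by filtration and scintillation after 0.75 h. Single-concentration duplicate screen at 25 uM, then concentration-response for actives; DMSO baseline.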
Chain of Voltage-gated inwardly rectifying potassium channel KCNH2 (Homo sapiens) (Q12809 whole entry, looked up): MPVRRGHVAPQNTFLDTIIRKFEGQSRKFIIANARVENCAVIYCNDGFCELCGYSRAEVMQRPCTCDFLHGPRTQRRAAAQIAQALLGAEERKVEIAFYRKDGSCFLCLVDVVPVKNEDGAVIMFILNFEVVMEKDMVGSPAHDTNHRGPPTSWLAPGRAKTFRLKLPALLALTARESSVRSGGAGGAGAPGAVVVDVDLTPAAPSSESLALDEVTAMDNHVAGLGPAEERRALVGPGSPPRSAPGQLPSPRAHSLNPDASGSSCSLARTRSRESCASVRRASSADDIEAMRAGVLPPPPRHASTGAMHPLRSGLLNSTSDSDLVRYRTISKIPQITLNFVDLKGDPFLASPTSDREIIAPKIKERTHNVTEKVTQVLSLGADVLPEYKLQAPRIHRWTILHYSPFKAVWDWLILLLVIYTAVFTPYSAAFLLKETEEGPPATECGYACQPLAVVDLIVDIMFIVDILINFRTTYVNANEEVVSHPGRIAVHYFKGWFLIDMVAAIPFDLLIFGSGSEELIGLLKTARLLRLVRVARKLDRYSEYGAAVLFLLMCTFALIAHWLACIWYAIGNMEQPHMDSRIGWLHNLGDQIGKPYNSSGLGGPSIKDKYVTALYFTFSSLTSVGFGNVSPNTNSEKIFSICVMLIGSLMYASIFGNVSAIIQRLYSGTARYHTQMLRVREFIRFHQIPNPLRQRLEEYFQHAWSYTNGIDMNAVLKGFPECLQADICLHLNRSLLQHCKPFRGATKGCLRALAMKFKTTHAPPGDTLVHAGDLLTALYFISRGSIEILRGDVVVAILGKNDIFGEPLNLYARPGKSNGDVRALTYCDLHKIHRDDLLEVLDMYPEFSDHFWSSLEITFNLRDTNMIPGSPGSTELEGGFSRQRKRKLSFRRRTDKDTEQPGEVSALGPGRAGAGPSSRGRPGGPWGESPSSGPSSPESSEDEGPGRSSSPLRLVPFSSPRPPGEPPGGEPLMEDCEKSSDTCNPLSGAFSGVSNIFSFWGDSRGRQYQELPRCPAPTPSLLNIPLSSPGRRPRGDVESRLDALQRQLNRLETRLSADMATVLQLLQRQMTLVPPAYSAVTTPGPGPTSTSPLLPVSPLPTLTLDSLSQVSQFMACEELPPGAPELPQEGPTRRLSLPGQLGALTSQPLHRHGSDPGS

The target in assay [10] is Small conductance calcium-activated potassium channel protein 1 (Rattus norvegicus) (UniProt P70606). Kind of assay: NVS_IC_rKCaCh: NovaScreen (NVS) Ion Channel Assay for rat Potassium Channel, Ca2+ Act., VI (KCaCh) (AID 2283336). An outline of the steps: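 Filter-based scintillation counting of radioligand bound to rat forebrain membrane preparations, measured 1 h after compound addition. Primary screen used 25 uM in duplicate, with concentration-response follow-up; signal decrease relative to DMSO marks activity.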
Chain of Small conductance calcium-activated potassium channel protein 1 (Rattus norvegicus) (P70606 whole entry, looked up): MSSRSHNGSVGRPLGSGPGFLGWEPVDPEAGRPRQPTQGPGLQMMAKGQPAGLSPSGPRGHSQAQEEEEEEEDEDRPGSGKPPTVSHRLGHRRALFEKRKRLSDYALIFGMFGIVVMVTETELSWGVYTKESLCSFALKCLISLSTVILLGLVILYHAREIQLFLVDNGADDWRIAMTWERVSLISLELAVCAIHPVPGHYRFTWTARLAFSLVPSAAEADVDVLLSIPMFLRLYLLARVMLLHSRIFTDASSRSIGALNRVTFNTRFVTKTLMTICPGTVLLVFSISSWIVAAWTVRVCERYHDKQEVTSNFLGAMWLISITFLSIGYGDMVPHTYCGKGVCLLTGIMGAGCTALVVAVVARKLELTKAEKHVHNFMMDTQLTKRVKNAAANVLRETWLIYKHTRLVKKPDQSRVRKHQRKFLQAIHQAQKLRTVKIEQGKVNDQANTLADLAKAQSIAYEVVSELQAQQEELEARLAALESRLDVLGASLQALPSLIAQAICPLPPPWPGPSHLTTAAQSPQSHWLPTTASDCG

Assay [11] addresses Glutamate receptor ionotropic, kainate 1 (Rattus norvegicus) (UniProt P22756). Kind of assay: NVS_IC_rKAR: NovaScreen (NVS) Ion Channel Assay for rat Kainic Acid Receptors (KAR) (AID 2283334; active means hit-call score of the fitted dose curve at least 0.9, where 1 is the maximum; inactive means score below 0.9). Summed up:
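Rat forebrain membrane preparation incubated 1 h with radioligand and test chemical; bound signal read by filtration and scintillation. Single-concentration screen at 25 uM, then concentration series to 50 uM maximum.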

Assay [12] addresses human Androgen Receptor (AR), AR (gene 367) (UniProt P10275). Kind of assay: NVS_NR_hAR: NovaScreen (NVS) Nuclear Receptor Binding Assay for human Androgen Receptor (AR) (AID 2283332). Summed up:
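Actives from a duplicate 25 uM single-point screen went on to concentration series. Read-out after 20 h was scintillation counting of displaced radioligand in LnCAP extract, with DMSO as baseline.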

Assay [13] relates to guinea pig Histamine Receptor (H2), gene 100729734. Put plainly: NVS_GPCR_gH2: NovaScreen (NVS) G Protein-Coupled Receptor Assay for guinea pig Histamine Receptor (H2) (AID 2283342). Summed up:
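Guinea pig striatal membrane preparation with specific radioligand; bound counts measured by filtration and scintillation 1 h post-dosing, DMSO as baseline. Chemicals passing a 25 uM duplicate screen were titrated to a 50 uM maximum.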

Assay [14] addresses human Constitutive Androstane Receptor (CAR), NR1I3 (gene 9970) (UniProt Q14994). Put plainly: NVS_NR_hCAR_Antagonist: NovaScreen (NVS) Nuclear Receptor Binding Assay for human Constitutive Androstane Receptor Antagonism (CAR) (AID 2283344). An outline of the steps: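 Single 25 uM duplicate primary screen, with concentration-series follow-up on actives. Cell-free binding format run in antagonist mode, TR-FRET signal taken 1 h post-dose; activity is signal loss relative to DMSO.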

Inconclusive results are not listed. The source made the active and inactive calls. How the source made its calls, unless noted: active means hit-call score of the fitted dose curve at least 0.9, where 1 is the maximum; inconclusive means response in the unintended direction; inactive means score below 0.9.

Chain of Glutamate receptor ionotropic, kainate 1 (Rattus norvegicus) (P22756 whole entry, looked up): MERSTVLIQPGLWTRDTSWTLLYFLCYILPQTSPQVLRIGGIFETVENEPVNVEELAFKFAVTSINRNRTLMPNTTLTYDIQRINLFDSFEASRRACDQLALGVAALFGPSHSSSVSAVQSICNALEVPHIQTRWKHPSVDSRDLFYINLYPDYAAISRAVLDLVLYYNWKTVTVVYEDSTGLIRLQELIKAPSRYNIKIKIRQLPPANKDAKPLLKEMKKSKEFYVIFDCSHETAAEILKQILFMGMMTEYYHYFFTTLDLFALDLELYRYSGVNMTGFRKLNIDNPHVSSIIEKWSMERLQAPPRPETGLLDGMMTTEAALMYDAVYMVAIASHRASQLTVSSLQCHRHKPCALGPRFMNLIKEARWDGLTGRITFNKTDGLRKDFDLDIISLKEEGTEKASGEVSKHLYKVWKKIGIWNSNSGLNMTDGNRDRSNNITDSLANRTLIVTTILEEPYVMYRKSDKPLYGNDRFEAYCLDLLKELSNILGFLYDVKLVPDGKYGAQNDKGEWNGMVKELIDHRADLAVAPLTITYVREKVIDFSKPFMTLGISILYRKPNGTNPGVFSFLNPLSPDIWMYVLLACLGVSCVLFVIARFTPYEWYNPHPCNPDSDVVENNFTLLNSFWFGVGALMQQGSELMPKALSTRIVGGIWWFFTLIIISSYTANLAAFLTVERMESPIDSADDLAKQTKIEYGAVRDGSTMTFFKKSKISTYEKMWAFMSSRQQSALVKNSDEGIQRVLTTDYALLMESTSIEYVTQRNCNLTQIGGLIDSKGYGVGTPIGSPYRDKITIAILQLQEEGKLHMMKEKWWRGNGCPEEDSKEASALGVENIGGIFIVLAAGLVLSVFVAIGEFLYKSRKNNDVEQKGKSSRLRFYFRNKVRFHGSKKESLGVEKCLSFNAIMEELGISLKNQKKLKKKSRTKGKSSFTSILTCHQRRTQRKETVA
Chain of bovine Gamma-Aminobutyric Acid Type A Receptor Agonist (GABAR Agonist), GABRA1 (gene 780973) (P08219 whole entry, looked up): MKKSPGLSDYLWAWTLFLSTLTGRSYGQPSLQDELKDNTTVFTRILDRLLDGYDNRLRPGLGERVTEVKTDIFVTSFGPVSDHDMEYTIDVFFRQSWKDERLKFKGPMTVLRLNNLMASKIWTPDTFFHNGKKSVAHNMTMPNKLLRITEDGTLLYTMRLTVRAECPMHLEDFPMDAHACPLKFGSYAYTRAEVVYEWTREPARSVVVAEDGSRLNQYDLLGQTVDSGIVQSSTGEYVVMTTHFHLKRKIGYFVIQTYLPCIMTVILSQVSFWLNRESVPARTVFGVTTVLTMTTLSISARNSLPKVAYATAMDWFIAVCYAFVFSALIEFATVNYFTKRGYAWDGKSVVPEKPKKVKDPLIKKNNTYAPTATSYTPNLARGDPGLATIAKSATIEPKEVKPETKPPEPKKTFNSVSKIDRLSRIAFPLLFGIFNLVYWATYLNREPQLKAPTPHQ
Chain of human Constitutive Androstane Receptor (CAR), NR1I3 (gene 9970) (Q14994 whole entry, looked up): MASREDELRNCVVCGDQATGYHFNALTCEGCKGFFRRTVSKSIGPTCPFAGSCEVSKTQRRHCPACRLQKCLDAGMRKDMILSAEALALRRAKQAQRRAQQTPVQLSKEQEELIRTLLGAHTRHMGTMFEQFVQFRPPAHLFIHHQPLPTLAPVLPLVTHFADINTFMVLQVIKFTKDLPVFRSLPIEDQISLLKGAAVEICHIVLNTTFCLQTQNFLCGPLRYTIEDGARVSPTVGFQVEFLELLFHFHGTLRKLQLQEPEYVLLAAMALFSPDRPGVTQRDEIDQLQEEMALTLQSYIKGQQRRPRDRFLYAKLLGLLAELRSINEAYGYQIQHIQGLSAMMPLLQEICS

Regarding `CCCCCCCC(=O)O`, the molecule was classed as inactive in assay [1] and in assay [2].

As for `O=C(OCCOCCOC(=O)c1ccccc1)c1ccccc1`, the outcome in assay [1] and in assay [3] was inactive. Consider `NC(=O)N(O)[C@@H]1C=C[C@H](Oc2cccc(Oc3ccc(F)cc3)c2)C1`, for which the call in [2] and in assay [4] was inactive.

`CCN(CC)CCNc1ccc(CNC=O)c2sc3ccc(OC)cc3c(=O)c12`: the call in [5] was inactive.

As to `Cc1cc(C)c(O)c(C)c1`, the molecule was classed as inactive in assay [6].

As for `CCCCCCCCCCCCc1ccccc1S(=O)(=O)O`, the results for the AC50 (in assay [6]; in the assay with NCBI gene 100848466) were 20.1 µM (active) and 17.1 µM (active), respectively. Also, in assay [7], the result was inactive. On to `CC(=O)CC(C)(C)O`, for which the call in [8] was inactive. The same measure, in the same setting: to `Cc1ccc(S(=O)(=O)O)c(C)c1` belongs “inactive”. Regarding `CCCOc1sc(C(=O)N2CCC(c3cc(CN)ccc3F)CC2)c(C)c1Br`, the AC50 in [9] is 7.87 µM (active). On to `CC(=O)NC1(c2cccc(F)c2)CCN(CC[C@@]2(c3ccc(Cl)c(Cl)c3)CN(c3ccccc3)C(=O)CO2)CC1`, for which, in [9], the AC50 is 14 µM (active). The result in assay [10] was inactive. With `COC(=O)CCCCC(=O)OC`, in [11], the outcome was inactive. On to `CC[C@H](C)[C@@H](C(=O)O)n1sc2ccccc2c1=O`, for which the outcome in assay [11] was inactive. Consider `CC#C[C@]1(O)CC[C@H]2[C@@H]3CCC4=CC(=O)CCC4=C3[C@@H](c3ccc(N(C)C)cc3)C[C@@]21C`, for which, in the assay on NCBI gene 100848466, the AC50 is 0.00874 µM (active).

Consider `ClC1=C(Cl)C(Cl)(Cl)C(Cl)=C1Cl`, for which the outcome in assay [8] and in assay [7] was inactive. In the case of `C#C[C@]1(O)CC[C@H]2[C@@H]3CCC4=CC(=O)CC[C@@H]4[C@H]3CC[C@@]21C`, the molecule was classed as inactive in assay [8]. Turning to `Oc1cc2ccccc2c2ccccc12`, the AC50 in [12] is 19.2 µM (active).

As to `COc1ccc([N+](=O)[O-])cc1N`, the molecule was called inactive in assay [9]. Turning to `OCCC(F)(F)C(F)(F)C(F)(F)C(F)(F)C(F)(F)C(F)(F)C(F)(F)C(F)(F)F`, the call in [11] and in [3] was inactive. With `NC(=O)N1C(=O)C(C(=O)c2cc(Cl)cs2)c2cc(F)c(Cl)cc21` (configuration not stated), the outcome in assay [11] was inactive.

As for `CN(C)C=O`, the outcome in assay [10] was inactive.

`CCCCCCCCCCCCCCCS(=O)(=O)Oc1ccccc1`: the result in assay [3] was inactive. Take `C[C@@H]1C[C@H]2[C@@H]3CCC4=CC(=O)C=C[C@]4(C)[C@@]3(F)[C@@H](O)C[C@]2(C)[C@@]1(O)C(=O)COP(=O)(O)O`: the outcome in [13] was inactive. Regarding `O=C(O)c1ccccc1C(c1ccc(O)cc1)c1ccc(O)cc1`, the AC50 in [14] is 0.427 µM (active). For the molecule `COCC(C)OCC(C)O` (configuration not stated), the call in assay [14] was inactive.
